PubChem BioAssay AID2315 (National Center for Advancing Translational Sciences (NCATS), 2010)
Screen size: about 290,000 compounds; about 27,000 (9.3%) were called active. The sample holds actives, similar compounds and a random draw of the others, so the mix is not that of the screen. A number with no mark means an inactive call. No stated cut-off is given here; in the data, active means inhibition mostly above about 28% (no sharp cut-off); inactive means mostly below about 43%.

experiment: A qHTS for Small Molecule Inhibitors of Shiga Toxin; settings: Vero cells, Shiga toxin protein synthesis inhibition reporter; at 38.7 µM, hits give high values; further: 0% is about no effect

Structure (SMILES) | inhibition
O=C(CCS(=O)(=O)c1ccccc1)Nc1nc2c(s1)CCCC2 | 20.4%
O=C(Cc1ccc(Cl)cc1)NCc1nc(-c2ccccc2)no1 | -5.48%
CCOc1ccc(NC(=O)CSc2nncn2C)cc1 | -2.49%
Cc1ccccc1CN1C(=O)c2ccccc2Sc2ccc(C(=O)NCCCN3CCOCC3)cc21 | -7.27%
COCCCNC(=S)NNC(=O)C(O)(c1ccccc1)c1ccccc1 | -12.4%
Cc1nc(SCC(=O)Nc2cc(C)on2)c2c3c(sc2n1)CCCC3 | 21.2% (active)
Cc1ccc(C)c(OCc2cc(C(=O)N3CCN(c4cnccn4)CC3)no2)c1 | -3.53%
Cc1ccc(NC(=O)O/N=C/c2cccc([N+](=O)[O-])c2)cc1 | 70.8% (active)
Cc1c(NC(=O)Nc2ccccc2)cccc1[N+](=O)[O-] | -38.1%
CCCCSCCCNC(=O)C1CCC(CNS(=O)(=O)c2ccc(NC(C)=O)cc2)CC1 (centres undefined) | -4.92%
COc1ccc(-c2nn(-c3ccccc3)cc2/C=C2/SC(=S)N(CCCC(=O)O)C2=O)c(C)c1 | -11.2%
COc1ccc(-c2csc(Nc3ccc(O)cc3)n2)cc1 | 92.3% (active)
CC(C)C[C@@H](CO)N1CCN(Cc2ccc(O)cc2)CCC1=O | 7.05%
CC(=O)Nc1ccc(S(=O)(=O)NCC2CCC(C(=O)NCCc3ccccc3)CC2)cc1 (centres undefined) | 3.01%
CCC(CC)C(=O)Nc1c2c(nn1-c1ccc(C)cc1)CS(=O)(=O)C2 | -8.79%
CCOC(=O)C(C)n1cnc2scc(-c3ccc(C)c(C)c3)c2c1=O (centres undefined) | 2.19%
Cc1nc(NC(=O)c2ccc3c(c2)OCCO3)ccc1Br | 90.6% (active)
Cc1ccccc1N1CCN(CC(=O)NCc2ccc(Cl)cc2)CC1 | -5.06%
O=C(COC(=O)/C=C/c1cccs1)NC1CCCCC1 | 10.6%
COc1ccc(Nc2nc(N)nc(CSC(=S)N3CCC(C)CC3)n2)cc1 | 76.8% (active)
O=C1c2ccccc2C(=O)c2c1cccc2N1CCN(Cc2ccccc2)CC1 | 47.7%
CN(C)S(=O)(=O)N1CCC(Oc2cccc(C(=O)NCCCC3CCCC3)c2)CC1 | 56.6% (active)
COc1cc2c(cc1OC)CN(CC(=O)Nc1ccc(F)cc1)CC2 | -6.84%
CCOc1ccc(N/C(N)=N/c2nc(C)c(C)c(=O)[nH]2)cc1 | 0.318%
COc1ccc(NC(=O)CCCNC(=O)Cn2cnc3sc4c(c3c2=O)CCCC4)cc1OC | -15.7%

Structure (SMILES) | inhibition
O=C(NCc1ccco1)/C(=C\c1cccc([N+](=O)[O-])c1)NC(=O)c1ccco1 | 2.57%
Cc1c(NC(=O)c2cccnc2)c(=O)n(-c2ccccc2)n1C | 12.2%
CCN(c1ccccc1)S(=O)(=O)c1ccc(NC(=O)C(C)(C)C)cc1 | 3.09%
c1ccc(-c2cnc(CN3CCN(c4ccccc4)CC3)o2)cc1 | -3.91%
COc1ccc(SC[C@H](Cc2ccccc2)N2CCN(CCc3ccccc3)CCC2=O)cc1 | -7.36%
Cc1ccc(/C(N)=N/OC(=O)COc2ccc(Cl)c(C)c2)cc1 | 21.4%
Cc1nn(C)cc1S(=O)(=O)N1CCN(c2ccc(F)cc2)CC1 | -28%
Cc1cccc(N2CCN(C(=O)c3cccc(S(=O)(=O)N4CCc5ccccc5C4)c3)CC2C)c1 (centres undefined) | -8.81%
CN(Cc1ccc(F)cc1)C(=O)COc1ccc2ccccc2c1 | 26.4%
O=C(Nc1nc2ccc([N+](=O)[O-])cc2s1)c1ccncc1 | 35%
CN(C)S(=O)(=O)c1ccc(N2CCCC2)c(C(=O)Nc2cccc(F)c2)c1 | -10.4%
CCNC(=O)CSc1nc(-c2ccccc2)cs1 | 74.3% (active)
Cc1sc2ncn(CC(=O)NCCN(C)C)c(=O)c2c1S(=O)(=O)N1CCC(C)CC1 | 106% (active)
Cc1cccc(-n2ncc(Cl)c(Cl)c2=O)c1 | -17.2%
CC(C)C(OC(=O)c1cccs1)C(=O)NC1CCCCC1 (centres undefined) | 8.34%
Cc1ccc(NS(=O)(=O)c2cc3c(cc2C)NC(=O)CO3)cc1 | -3.52%
CCOC(=O)c1cc(OC(=O)c2ccccc2Cl)n(-c2ccccc2)n1 | 35.8%
C[C@H](NC(=O)NCCc1ccccc1)C(=O)O | 8.98%
O=[N+]([O-])c1cc([N+](=O)[O-])c(Oc2cc(F)cc(F)c2F)cc1NN1CCCCC1 | 1.85%
O=C(c1c(F)cccc1F)N1CCN(S(=O)(=O)c2ccc3c(c2)OCCO3)CC1 | 2.06%
O=C(NC1CCCC1)c1cc(-c2ccccc2)on1 | 157% (active)
CCC1CCCCN1C(=O)CSc1nc(C)cc(C)n1 (centres undefined) | -8.51%
COc1ccc(S(=O)(=O)NC(C)C(=O)NCc2ccncc2)cc1Cl (centres undefined) | -1.67%
Cc1ccc(NS(=O)(=O)c2ccc(C(C)(C)C)cc2)cn1 | 1.36%
Cc1cc(C)nc(NS(=O)(=O)c2ccc(N/C=C\C(=O)c3cccs3)cc2)n1 | 97.2% (active)

Structure (SMILES) | inhibition
Cc1cc(C)c2nc3nc(C)cc(C)c3c(N)c2c1 | 32.6% (active)
COc1ccc(C(=O)Nc2ccc(CN3CCOCC3)cc2)cc1 | 80.4% (active)
CCn1c(SCC(=O)NC2CC2)nnc1-c1ccccn1 | -11.7%
O=C(Cn1cnc2c(cnn2-c2ccc(F)cc2)c1=O)NCCc1ccccc1 | -0.429%
COc1ccc(-c2noc(C(C)NS(=O)(=O)c3ccc(NC(C)=O)cc3)n2)cc1 (centres undefined) | -7.2%
COc1ccc2c(c1)c(C(=O)N/N=C/c1cccs1)c(C)n2C | -4.44%
CC[C@H](C)[C@H](NC(=O)[C@@H](N)CCC(=O)O)C(=O)N[C@@H](CC(C)C)C(=O)N[C@@H](CC(=O)O)C(=O)N[C@H](C(=O)N1CCC[C@H]1C(=O)N[C@@H](CO)C(=O)N[C@H](C(=O)O)[C@@H](C)O)C(C)C | -4.46%
COc1cccc(NC(=O)N2CCCC2C(=O)NC2CCCCC2)c1 (centres undefined) | -3.54%
O=[N+]([O-])c1ccccc1Nc1ccc(O)cc1 | -30.1%
O=C(c1ccc2ccccc2n1)N1CCN(c2ccccc2Cl)CC1 | 62.1% (active)
Cc1ccc2c(CC(=O)NCc3cccs3)coc2c1 | 77.5% (active)
O=C(CSc1ccccc1)Nc1nnc(/C=C/c2ccccc2)s1 | -38.9%
COc1ccc(N2CCN(C(=O)c3ccc4c(Cl)c5c(nc4c3)CCCC5)CC2)cc1 | -17.4%
COc1ccc(-c2[nH]nc(-c3ccccc3)c2-c2nc3ccccc3[nH]2)cc1 | -19.5%
O=C(c1cnn(-c2ccc(Cl)cc2)c1)c1ccccc1O | 59.4% (active)
Cn1c(NC(=O)c2ccc3c(c2)OCO3)cc(=O)n(C)c1=O | -7.32%
Cc1nc(-c2ccc(Cl)cc2)sc1C(=O)CBr | 52.5% (active)
CCN(CC)CCCNC(=O)COc1ccc2oc3c(c2c1)CCCC3 | -7.61%
COc1ccc(Nc2ncnc3ccc(OC)cc23)cc1 | -8.31%
CCC(=O)Nc1ccc(C(=O)Nc2cccc(OC)c2)cc1 | 108% (active)
O=c1onc(-c2c(F)cccc2F)n1-c1ccccc1Cl | -3.28%
CCOc1ccc2cc(C#N)c(SCC(=O)OC)nc2c1 | 135% (active)
CCCCCN1CC(O)=C(c2nc(-c3ccc(Cl)cc3)cs2)C1=N | 23.2%
COc1ccccc1C1/C(=C(/O)c2ccc(OC(C)C)cc2)C(=O)C(=O)N1c1cc(C)on1 (centres undefined) | -22.9%
CS(=O)(=O)N1CCc2cc(C(=O)Nc3ccccc3)ccc21 | 3.54%

Structure (SMILES) | inhibition
O=C(O)C(c1ccccc1)N1C(=O)/C(=C\c2ccc(-c3cccc(Cl)c3)o2)SC1=S (centres undefined) | -2.95%
Cn1c(=O)[nH]c(=O)c2c1nc(Br)n2CCCCSc1nc2ccccc2o1 | 39.4%
CN(C(=O)COc1ccccc1)c1nnc(-c2ccncc2)s1 | 3.11%
CCOC(=O)N1CCN(C(=O)C2CCN(S(=O)(=O)c3cc(Cl)ccc3OCC)CC2)CC1 | -12.3%
O=C(NCC1CCCO1)c1ccccc1-c1nc(-c2ccccc2Cl)no1 (centres undefined) | 43.2% (active)
CCCc1cc(=O)oc2c(C)c(OCC(=O)N3CCC(C(=O)O)CC3)ccc12 | -4.56%
Cc1ccc(C2=Nc3c(ccc4ccccc34)C(c3ccncc3)=NN2)cc1 | 5.77%
CCN1CCCC1CNC(=O)c1cc2cc(OC)c(OC)cc2[nH]1 (centres undefined) | -5.24%
CC1CCCCC1NC(=O)/C(C#N)=C/C=C/c1ccccc1[N+](=O)[O-] (centres undefined) | 52.2% (active)
Cc1ccccc1NC(=O)NNC(=O)OC(C)(C)C | -3.29%
CC(C)(C)NC(=O)C(c1ccc(Cl)cc1)N(CCO)C(=O)c1snc(C(N)=O)c1N (centres undefined) | -5.05%
CC1CCN(S(=O)(=O)c2ccc3[nH]c(=O)ccc3c2)CC1 | -6.16%
COc1ccc(CCNc2nc(C)cc(C)n2)cc1OC | 23.6%
NC(=O)C1=C[C@H](c2csc3ccccc23)C[C@H](OCc2ccc(CO)cc2)O1 | 24%
O=C(Nc1ccn(Cc2ccccc2)n1)c1n[nH]c([N+](=O)[O-])c1Cl | 16.1%
O=C(CC1N=C2c3ccccc3N=C(SCc3ccccc3Cl)N2C1=O)NCc1ccco1 (centres undefined) | 38.1% (active)
CCOc1cc(NC(=O)Nc2ccccc2)c(OCC)cc1NC(=O)CC | -9.09%
CC1CCC(NC(=O)C2c3ccccc3C(=O)N2Cc2ccc3c(c2)OCO3)CC1 (centres undefined) | 15.2%
Cc1cc(/C=N/n2cnnc2)c(C)n1-c1cccc(C(=O)O)c1 | 26.3%
Cc1cccc(NC(=O)NC2(C)CCS(=O)(=O)C2)c1 (centres undefined) | 11.8%
Cc1ccc(NC(=O)CN2C(=O)NC(C)(c3ccc(Cl)cc3)C2=O)c(Br)c1 (centres undefined) | -4.27%
COCCCNC(=O)Cc1ccc(-n2c(C)nc3cccnc32)cc1 | 1.73%
COc1cccc(NC(=O)CCc2nnc3ccc(N4CCC(C)CC4)nn23)c1 | 2.02%
NC(=O)C1CCN(C(=O)CC2C(=O)NCCN2Cc2cccc(Oc3ccccc3)c2)CC1 (centres undefined) | -10.2%
